From PubChem
Shown are actives, neighbours in structure and some others; about 0.85% of the full set was active somewhere.
mIDH1 inhibitor: human IDH1 R132H inhibition. IDH1-R132H enzyme, NADPH consumption, diaphorase/resazurin fluorescence. AID 602179. Potency, µM (series often up to 76.6 µM), without a hit: top-dose activity change, negative = inhibition, hits mostly inhibitors. 390,000 tested, 0.093% active. O75874; further: potency means the concentration at half of the fitted maximal effect; on the % scale 0 is the no-effect control and ±100 the full control effect; nearly all actives have a fitted effect of over 65% in size
Target sequence (O75874 whole entry R132H, stated change not applied): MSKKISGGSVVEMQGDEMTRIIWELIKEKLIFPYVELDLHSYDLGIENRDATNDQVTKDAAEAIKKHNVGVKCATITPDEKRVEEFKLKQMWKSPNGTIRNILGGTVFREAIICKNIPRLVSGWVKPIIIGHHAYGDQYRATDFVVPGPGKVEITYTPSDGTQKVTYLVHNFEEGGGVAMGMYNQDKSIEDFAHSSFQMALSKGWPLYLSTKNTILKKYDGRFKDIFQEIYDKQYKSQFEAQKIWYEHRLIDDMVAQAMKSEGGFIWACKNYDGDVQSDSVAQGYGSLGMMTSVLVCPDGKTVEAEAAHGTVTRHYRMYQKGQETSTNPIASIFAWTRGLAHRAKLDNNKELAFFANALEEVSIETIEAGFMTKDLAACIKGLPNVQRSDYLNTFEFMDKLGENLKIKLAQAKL
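IDH1-R132H (0.5 ug/mL dispensed) in pH 7.5 Tris buffer was preincubated 30 min with compound, then given a substrate mix of 0.016 mM NADPH and 2 mM alpha-KG for 80 min at room temperature; remaining NADPH was read by diaphorase/resazurin fluorescence.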
GLS inhibitor: blocks human kidney-isoform glutaminase activity; O94925; GLS enzymatic activity, qHTS titration; Potency, µM (doses to about 45.5 µM), for the others: at the highest dose activity change, negative = inhibition, actives largely listed as inhibitors; 410,000 tested, 0.21% active; further: potency means the concentration at half of the fitted maximal effect; on the % scale 0 is the no-effect control and ±100 the full control effect
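Assay buffer: 45 mM KH2PO4 pH 8.2, 0.02% Tween-20. hKGA acts on L-glutamine (1 mM solution added); product glutamate is reported by an oxidase/peroxidase Amplex Red coupling, with fluorescence taken at baseline and 30 min.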
pAkt inh: inhibitors of Akt phosphorylation; activity change, % for hits at 50 µM; AID 651550; 360,000 tested, 0.32% active; Neuro2A IGF-stimulated pAkt S473 HTRF, 20 min; stronger effect = lower value; in the data active means activity change below about -80%; inconclusive means mostly about -51% to -80%; further: on the % scale 0 is the no-effect control and ±100 the full control effect
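Neuro2A cells in DMEM with 0.5% FBS, overnight at 37 deg C, given compound at single 50 µM final, then IGF (6 nM final) for 20 min at 37 deg C. Lysed; phospho-Akt Ser473 by HTRF after 24 h, 665/615 ratio.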
CCT chaperon mod: modulators of cytosolic chaperonin (CCT/TRiC) activity | purified chaperonin ATPase assay, HTRF ADP detection, 30 min | activity change, % (no concentration beside the values), hits read low | AID 651819 | 360,000 tested, 0.3% active; in the data active means activity change below about -30%; further: on the % scale 0 is the no-effect control and ±100 the full control effect
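First, chaperonin was dispensed at 40 nM or 20 nM final depending on batch activity. Next, compounds were pinned at 76 uM and ATP added at 10 uM. After 30 min at 37 °C, ADP detection reagents ran 30 min at ambient temperature.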
MmCpn inh: blocks the Methanococcus maripaludis chaperonin Mm-Cpn. purified Mm-Cpn ATPase, ADP Transcreener TR-FRET. Potency, µM (top dose mostly 76.9 µM), for inactives: at the highest dose activity, negative = inhibition, usual class: inhibitors. 330,000 tested, 0.031% active; further: potency means the concentration at half of the fitted maximal effect; on the % scale 0 is the no-effect control and ±100 the full control effect; nearly all actives have a fitted effect of over 80% in size
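TR-FRET (320 nm excitation; 590 and 665 nm emission) reports ADP made from 10 uM ATP by 25 nM enzyme; compounds were preincubated 10 min, reaction run 30 min, both at 37°C.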
GRP78 ERSR act: induces the endoplasmic reticulum stress response in human glioma cells; U87-MG GRP78 promoter luciferase reporter, 16 h; Potency, µM, for inactives: at the highest dose activation, usual class: activators; 420,000 tested, 0.02% active; AID 602332; further: potency means the concentration at half of the fitted maximal effect; series mostly up to about 76 µM; % of control where 0% means no effect; nearly all actives have a fitted effect of over 35% in size
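ERSR induction read as luciferase luminescence (Bright-Glo, 10 min at room temperature) in stably transfected human U87-MG glioma cells exposed to compounds for 16 h, using GRP78 as sensor.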
The depositor's hits bear a star; i = inactive; ? = inconclusive; / = no result given; ! = not active in a repeat. Unless noted, the call rests on the fitted dose curve; in most records, active means well fitted curve in the direction sought with a large enough effect; inconclusive means small, poorly fitted or top-dose-only effect, or another doubt; inactive means no such curve, though single readings can be large; an effect the other way counts as inactive or inconclusive.

SMILES	mIDH1 inhibitor	GLS inhibitor	pAkt inh	CCT chaperon mod	MmCpn inh	GRP78 ERSR act
C/C(=N\Nc1ccc(Cl)c(C(=O)O)c1)c1cc2ccccc2o1	9%	10µM*	i	0	1%	16%
CC(=O)c1ccccc1-c1ccc2c(c1)CC(CNC(=O)c1ccnc(Cl)c1)O2 (configuration not stated)	/	/	/	/	/	-3%
CCN(C(=O)COC(=O)c1cnccn1)c1cccc2ccccc12	2%	1%	i	1	-1%	-3%
COc1ccc(F)c(CN2CCC3(CCC(CNC(=O)c4cc(C)nn4C)O3)CC2)c1 (configuration not stated)	/	/	/	/	/	0%
CC(=O)Nc1ccc(C(=O)CSc2ncn(-c3ccccc3)n2)cc1	2%	9%	-120%*	0	-1%	0%
CCCCCCCCCCCCCCCC(=O)O[C@@H]1CC(C)=C(\C=C/C(C)=C\C=C/C(C)=C\C=C\C=C(C)\C=C\C=C(C)\C=C\C2=C(C)C[C@@H](OC(=O)CCCCCCCCCCCCCCC)CC2(C)C)C(C)(C)C1	/	0%	/	/	/	-2%
COc1cccc(CN2CCCC(c3nc(C)ncc3-c3ccc(F)cc3)C2)c1OC (configuration not stated)	/	/	/	/	/	-6%
Cc1ncc2c(c1CNC(=O)/C=C/c1cccs1)CCN(C(=O)c1ccc3c(c1)OCCO3)C2	/	/	/	/	/	-2%
O=C(O)c1cc(=O)c2c3nc4ccccc4oc-3cc(=O)c2[nH]1	/	28µM*	/	/	/	-1%
O=C(NCCN1CCOCC1)c1cnn(-c2nccc(-c3ccccc3C(F)(F)F)n2)c1C1CC1	/	/	/	/	/	-4%
O=c1c2ccccc2oc2ccc(-c3ccc4[nH]ccc4c3)cc12	-10%	7%	i	2	/	-6%
O=c1oc2cc(O)ccc2c2oc3cc(O)ccc3c12	-4%	7.9µM*	i	-1	-6%	4%
COc1cc([C@@H]2c3cc4c(cc3[C@H](O)C3COC(=O)[C@@H]32)OCO4)cc(OC)c1OC (some centres not stated)	/	/	/	/	/	-2%
CCC1CN(CCNC(=O)c2cc3ccccc3oc2=O)Cc2cc(OC)ccc2O1 (configuration not stated)	/	/	/	/	/	-2%
O=C(Nc1ccc(Br)cc1)c1cc([N+](=O)[O-])cc([N+](=O)[O-])c1	-7%	-13%	i	1	-2%	-1%
Cc1nc(CN2CCN(C(=O)CC3(c4ccccc4Cl)CC(=O)N(C)C3=O)CC2)cs1 (configuration not stated)	/	/	/	/	/	-3%
CCOC(=O)N1CCN(Cc2ccc3c(c2)CN(C(=O)c2cc(-c4ccccc4)no2)CCO3)CC1	/	/	/	/	/	-8%
Cc1ccc(-c2csc3ncnc(-n4nc(C)cc4N)c23)cc1	3%	24%	i	-95*	2%	-5%
O=S(=O)(c1cccs1)N1CCN(C/C=C/c2ccccc2)CC1	13%	11%	-118%*	-3	-2%	-7%
Cc1cc(-c2ccc(N=Nc3ccc4c(S(=O)(=O)O)cc(S(=O)(=O)O)c(N)c4c3O)c(C)c2)ccc1N=Nc1ccc2c(S(=O)(=O)O)cc(S(=O)(=O)O)c(N)c2c1O	/	14µM*!	/	/	/	-9%
COC(=O)c1c(OCc2ccccn2)cc(=O)n2c1CCN(C(=O)c1cc(C(C)C)nn1C)CC2	/	/	/	/	/	-2%
COc1ccc(-c2nnc(SCc3ccccn3)n2C)cc1	9%	32%	-107%*	-6	0%	-1%
Cc1nc2sccn2c1CN1CCC2(CC1)CC2C(=O)Nc1ccc2c(c1)OCO2 (configuration not stated)	/	/	/	/	/	-5%
Cc1onc(-c2ccccc2Cl)c1C(=O)NC1C(=O)N2C1SC(C)(C)C2C(=O)O (configuration not stated)	/	/	/	/	/	-3%
CC(=O)N1CCC(N(CCN2CCOCC2)C(=S)Nc2c(C)cccc2C)CC1	3%	11%	i	-35*	?	1%
SMILES	mIDH1 inhibitor	GLS inhibitor	pAkt inh	CCT chaperon mod	MmCpn inh	GRP78 ERSR act
CCc1noc(C)c1C(=O)N1CCOc2ccc(CN3CCN(c4ccccn4)CC3)cc2C1	/	/	/	/	/	-6%
Cc1cccc(N2C(S)=C(C#N)C(=O)NC2c2ccco2)c1 (configuration not stated)	?	16%	i	1	-13%	0%
COC(=O)c1cc(C(=O)OC)cc(N2C(=O)CN=C2Nc2nc(C)cc(C)n2)c1	12%	5%	-80%*	-2	-1%	1%
O=C(c1cccc(F)c1)N1CCC[C@@]2(CCN(C(c3ccccc3)c3ccccc3)C2)C1	/	/	/	/	/	13µM*
COc1ccc(CN2CCCC(n3cc(C(=O)NC4CCCC4)nn3)C2)c(O)c1 (configuration not stated)	/	/	/	/	/	-1%
O=C(NCc1nnc2n1CCN(Cc1cc3c(cc1Cl)OCO3)CC2)C1CCOC1 (configuration not stated)	/	/	/	/	/	-5%
COCC1CCCN(c2nc(CN3CCN(C(=O)c4ccco4)CC3)nc3ccccc23)C1 (configuration not stated)	/	/	/	/	/	-1%
Cc1cnc(-n2ncc(C(=O)NCc3ccncc3)c2C2CC2)nc1-c1cccs1	/	/	/	/	/	-2%
O=C(NCC1Cc2cc(F)cc(-c3cccnc3)c2O1)c1cnn(-c2ccccc2)c1 (configuration not stated)	/	/	/	/	/	-3%
O=c1[nH]nc(Sc2ncnc3sccc23)n1CCc1ccccc1	7%	-5%	-99%*	1	-6%	-12%
O=C(Nc1ccccc1F)c1ccc2nc(N3C(=O)CCC3=O)sc2c1	2%	20%	-120%*	1	0%	1%
O=C(O)c1cccc(-n2cccc2/C=C/[N+](=O)[O-])c1	8%	10µM*	i	-5	-2%	-1%
CN(C)c1cc(NC(=O)CNC(C)(C)C)c(O)c2c1C[C@@H]1C[C@H]3[C@H](N(C)C)C(=O)C(C(N)=O)=C(O)[C@@]3(O)C(=O)C1=C2O	/	6.3µM*	/	/	/	-2%
COc1cc(C2c3c(-c4ccccc4O)n[nH]c3C(=O)N2Cc2ccncc2)cc(OC)c1OC (configuration not stated)	-14%	5%	/	/	/	-1%
NC(=O)Nc1cc(Cl)ccc1Cl	9%	6%	i	-85*	1%	-3%
CCN(CC)C(=O)CSc1n[nH]c(=O)n1CCc1ccccc1	0%	1%	i	-2	-2%	-1%
COC(=O)c1c(OCC2CCCN(C)C2)cc(=O)n2c1CCN(Cc1ccc(OC)c(O)c1)CC2 (configuration not stated)	/	/	/	/	/	-7%
COc1cc(/C=C/C(=O)OCC(=O)Nc2ccc(C)cc2[N+](=O)[O-])ccc1O	2%	5.6µM*	i	-6	-3%	-4%
Cc1cc(C)c2c(c1)NC(C(=O)O)C1CC=CC21 (configuration not stated)	-8%	10µM*	i	-3	-4%	-4%
O=C1/C(=C/c2ccncc2)SC(=S)N1Nc1ccccc1	-23%	8.9µM*	i	-5	2%	6%
